Compound activity deposited in PubChem by The Scripps Research Institute Molecular Screening Center.
MITF inh: inhibitors of human MITF. O75030. AlphaScreen MITF homodimerization, bead proximity signal. inhibition, % at 2.6 µM. 0.91% of 650,000 active; in the data active = inhibition above about 50%;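 note: 0% = vehicle wells with protein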
TEAD-YAP block: TEAD-YAP interaction inhibition; HEK-TIYL cells, TEAD-Gal4/YAP UAS-luciferase luminescence; 1.4% of 640,000 active; inhibition, % at 9.12 µM; in the data active = inhibition above about 32%;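 note: 0% = median of test compound wells and 100% = reference inhibitor wells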
GPR151 ag: activates the human receptor GPR151 | PathHunter beta-arrestin GPR151 cells, luminescence | activation, % at 11.2 µM | 1% of 650,000 active; in the data active = activation above about 4.9%;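 note: 0% = median of compound wells and 100% = cells with positive control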
FBW7 act: human FBW7 E3 ligase activation, primary screen. Q969H0. AlphaScreen FBW7–phospho-cyclin E peptide binding, activator screen. normalized activity (activation), % at 26.1 µM. 0.13% of 650,000 active; in the data active = normalized activity above about 1.9%;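 note: purified mutant Fbw7 with reduced substrate affinity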
Target sequence (Q969H0 whole entry, looked up): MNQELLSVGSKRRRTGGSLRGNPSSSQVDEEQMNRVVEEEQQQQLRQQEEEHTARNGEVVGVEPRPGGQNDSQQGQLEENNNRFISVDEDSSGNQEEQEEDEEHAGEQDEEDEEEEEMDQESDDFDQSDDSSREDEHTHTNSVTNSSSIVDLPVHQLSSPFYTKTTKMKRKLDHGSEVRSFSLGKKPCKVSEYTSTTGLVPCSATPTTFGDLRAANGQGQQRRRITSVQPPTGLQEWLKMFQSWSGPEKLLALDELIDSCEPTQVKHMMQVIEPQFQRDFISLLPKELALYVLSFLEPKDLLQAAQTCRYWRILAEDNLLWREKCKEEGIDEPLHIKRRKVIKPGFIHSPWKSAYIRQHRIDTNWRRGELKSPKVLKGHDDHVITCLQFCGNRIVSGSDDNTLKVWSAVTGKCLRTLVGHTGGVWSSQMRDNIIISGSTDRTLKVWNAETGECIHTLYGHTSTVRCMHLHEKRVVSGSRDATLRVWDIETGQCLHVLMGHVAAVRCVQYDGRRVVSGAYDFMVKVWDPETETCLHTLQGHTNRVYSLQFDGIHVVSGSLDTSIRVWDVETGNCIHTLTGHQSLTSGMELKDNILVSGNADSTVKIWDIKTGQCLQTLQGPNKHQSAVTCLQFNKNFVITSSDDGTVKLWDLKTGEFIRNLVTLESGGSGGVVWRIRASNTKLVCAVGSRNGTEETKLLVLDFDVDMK
Starred values were filed as active, the others as inactive. A selection: hits, their analogues and other compounds. The true share with any hit is near 3.5%.

SMILES | MITF inh | TEAD-YAP block | GPR151 ag | FBW7 act
O=C(Nc1ccc(-c2ccccc2)cc1)c1scc2c1CCCC2 | 13 | -30 | 0 | 0
Cc1ccc2nc(C)c(C(=O)NC3CCC3)n2c1 | 12 | 13 | 0 | 0
COC(=O)C1=CN(Cc2ccc(Cl)cc2)C=C(C(=O)OC)C1c1ccccc1OC(C)C | -9 | -2 | 0 | 2.1*
CCN(CC)C(=O)Cn1c(C)c(C#N)c2ccccc21 | 18 | 3 | 0 | 1.9*
COc1ccc(O)c(/C=N/N=C2/NC(=O)C(C)S2)c1 (stereo not given) | -7 | 68* | -8 | 0
Cc1ccc(NC2=CC(=O)CC(c3ccccc3)C2)cc1 (stereo not given) | 15 | 43* | -1 | 0
Cc1ccc(N(C(=O)C(Cl)(Cl)Cl)C2C=CS(=O)(=O)C2)cc1 (stereo not given) | 8 | -2 | 1 | 0
COc1ccc(NC(=O)C2=C(C)NC(=O)NC2c2ccccc2C)cc1 (stereo not given) | -5 | 9 | 0 | 0
COc1ccc([C@@H]2C[C@H]3CN(c4ccccc4)C(=O)[C@]34CCCN24)c(OC)c1 | 0 | 4 | 0 | 0
COc1cc(Nc2nccn3c(-c4ccc(C)cc4)cnc23)cc(OC)c1OC | -6 | 46* | 0 | -1
COc1cccc(-c2cncc(-c3ccc4c(ccn4C)c3)n2)c1 | -6 | 5 | 0 | 0
O=C1CCCC2=C1C(c1cc([N+](=O)[O-])ccc1O)C1C(=O)c3ccccc3C1=N2 (stereo not given) | 12 | 18 | 1 | -1
COc1ccc(C2/C(=C(\O)c3ccc(Cl)cc3)C(=O)C(=O)N2c2nc3ccccc3s2)c(OC)c1 (stereo not given) | -1 | 41* | -1 | 0
c1ccc2c(c1)n(CCN1CCCCC1)c1ncnn21 | 12 | -5 | 0 | 0
CCC(=O)NC(c1ccc(OC)cc1)c1c(O)ccc2ccccc12 (stereo not given) | -12 | 52* | 0 | 0
CN(C)CCCN(C(=O)/C=C\c1ccc([N+](=O)[O-])cc1)c1nc2c(F)cccc2s1 | -20 | 76* | -1 | 0
Cc1ccc(N2CCN(S(=O)(=O)c3ccc4[nH]cc(C(=O)O)c(=O)c4c3)CC2C)cc1 (stereo not given) | 15 | 5 | 0 | 0
COc1ccc2c(c1)CC(C(=O)Nc1ccc(-c3cn[nH]c3C)cc1OCCO)CO2 (stereo not given) | 20 | 55* | -1 | 1
COc1ccc(CNC(=O)c2ccc3c(c2)CC(c2nc4ccc(-c5ccnc(N)n5)cc4[nH]2)CO3)cc1 (stereo not given) | -2 | 12 | 1 | 7.5*
Nc1nc(Nc2ccc(N3CCOCC3)cc2)cc(Nc2nccc3ccccc23)n1 | 17 | 40* | 1 | 0
Nc1cccc(NC(=O)CSc2nnc(-c3ccncc3)n2-c2ccccc2)c1 | -4 | 0 | -1 | 0
COc1ccc(/C(C)=N\NC(=O)c2ccccc2O)c(OC)c1 | -3 | 85* | -3 | 0
C/C(=N\NC(=O)c1cc(-c2c(C)nn(-c3ccccc3)c2C)n[nH]1)c1ccccc1O | 7 | 44* | 4 | 0
Cc1cc(=O)oc2c1ccc1oc(C(=O)c3ccccc3)c(C)c12 | 11 | 49* | 0 | 0
COc1ccc(C(=O)NC(=S)N2CCN(Cc3ccccc3)CC2)cc1OC | 18 | -2 | -1 | 0
SMILES | MITF inh | TEAD-YAP block | GPR151 ag | FBW7 act
CC1=C([N+](=O)[O-])CS(=O)(=O)/C1=C\c1ccccc1 | 2 | -7 | 1 | 0
C1=C(N2CCCC2)CCCC1=[N+]1CCCC1 | 1 | 42* | 0 | 0
CCOC(=O)c1ccc(CNS(=O)(=O)c2cccc3nsnc23)o1 | -15 | 3 | 1 | 0
O=C1/C(=C/c2ccco2)SC(=S)N1c1cccnc1 | 68* | -11 | -2 | 0
COc1c(S(=O)(=O)NC2CC(C)(C)NC(C)(C)C2)ccc(Cl)c1Cl | 3 | -5 | -1 | 0
Cc1nc2ccccc2c2nc3ccccc3n12 | -3 | -2 | 1 | 0
Nc1c(C(=O)NCc2ccc(Cl)cc2)nnn1-c1ccc2c(c1)OCCO2 | 11 | 24 | 1 | 0
O=C(N/N=C/c1cccc(O)c1O)c1ccccn1 | 81* | -10 | -8 | -1
COc1ccc(N(C(=O)c2cc(OC)c(OC)c(OC)c2)S(=O)(=O)c2ccc(Cl)cc2)cc1 | -1 | -3 | -2 | 0
CCc1nnc(NC(=O)c2ccc(OC)cc2)s1 | 18 | 40* | -7 | 0
CC(=O)c1c(C)cc(C)c(CSc2nnc(-c3ccco3)n2-c2ccccc2)c1C | -2 | 2 | -1 | 0
c1ccc2cc(-c3cnc4ccc(NCCCN5CCOCC5)nn34)ccc2c1 | -19 | -6 | 1 | -1
Fc1cccc(Nc2nc(-c3ccccc3F)nc3ccccc23)c1 | 12 | 26 | 2 | 0
O=C(Nc1cccnc1)c1ccc([N+](=O)[O-])cc1Cl | -8 | -6 | -1 | 0
COc1ccc(NC(=O)c2snc3c(=O)[nH]c(C)nc23)cc1OC | 13 | -3 | 1 | 0
CCCCC(=O)NC(c1ccccc1Cl)c1ccc2cccnc2c1O (stereo not given) | 31 | 87* | -2 | -2
O=C(CSc1nnnn1C1CC2CCC1C2)Nc1ccnc2ccccc12 (stereo not given) | 16 | 61* | 0 | 0
OC1CCC(Nc2nc(Nc3ccc(N4CCOCC4)cc3)c3ncn(-c4ccccc4)c3n2)CC1 (stereo not given) | 21 | 38* | 1 | 0
Nc1nonc1-c1nc2ccccc2n1CC(=O)N/N=C/c1ccncc1 | 0 | 53* | 1 | 0
COCc1cc(CN2CCCC2)c(O)c2ncccc12 | 100* | 81* | 1 | -1
O=[N+]([O-])c1cc([N+](=O)[O-])c2cccnc2c1Oc1ccccc1O | 68* | -27 | -1 | -1
CN(C)c1ccc(NC(=S)Nc2ccccc2)cc1 | -2 | -11 | -2 | -1
O=C(Nc1ccc(O)cc1C(=O)O)c1ccc([N+](=O)[O-])cc1 | 52* | 3 | -1 | 0
COc1ccc(/C=C2\Oc3cc(OC(=O)c4ccncc4)ccc3C2=O)cc1 | 27 | 68* | -2 | 0
CC(=O)c1ccc(NC(=O)N2CCN(Cc3nc4ccccc4[nH]3)CC2)cc1 | 3 | -1 | -1 | 0
SMILES | MITF inh | TEAD-YAP block | GPR151 ag | FBW7 act
COc1ccc(-c2cnc3ccc(NCCCO)nn23)cc1OC | -11 | 36* | 0 | 1
Nc1ccc(-c2cc3ccccc3oc2=O)cc1 | -4 | 70* | 0 | 0
COc1cccc(Nc2nnc(Cc3ccccc3Cl)c(=O)[nH]2)c1 | -4 | 46* | -1 | 0
[O-][n+]1onc2cc(Br)cnc21 | 61* | -3 | -2 | 0
CCOC(=O)C1CCN(c2ccc3nncn3n2)CC1 | 2 | 5 | 1 | 0
COc1ccc(-c2cc(-c3ccccc3)c(C#N)c(S(C)=O)n2)cc1 (stereo not given) | -8 | 53* | 0 | 0
CCOC(=O)N/N=C(\C)c1ccc(Cl)s1 | -8 | -18 | -1 | 0
